According to PubChem BioAssay (Tox21):
Records with an inconclusive call do not appear. Activity calls are given as the source filed them. Unless noted, the call rests on the fitted dose curve; in most records, active means well fitted curve in the direction sought with a large enough effect in the repeat runs; inconclusive means weak or mixed curves; inactive means no such curve, though single readings can be large; an effect the other way counts as inactive or inconclusive.

What was measured:
[1] = A CellTox Green Cytotoxicity Assay to monitor cytotoxicity in HepG2 cells - 0 hour (AID 1224882); further: nearly all actives have a fitted effect of over 35% in size
Procedure, shortened: (§1)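 Real-time, homogeneous cytotoxicity readout: dead-cell DNA staining by CellTox Green in HepG2 monolayers, fluorescence measured at timed intervals up to 40 h of continuous compound exposure.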

[2] = A CellTox Green Cytotoxicity Assay to monitor cytotoxicity in HepG2 cells - 32 hour (AID 1224883); further: nearly all actives have a fitted effect of over 50% in size
Procedure, shortened: as §1

[3] = A CellTox Green Cytotoxicity Assay to monitor cytotoxicity in HEK293 cells - 8 hour (AID 1224884); further: nearly all actives have a fitted effect of over 35% in size
Procedure, shortened: (§2)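 Cytotoxicity was tracked continuously in HEK293 cells by a DNA-binding dye excluded from viable cells. Compounds were transferred in DMSO 5 h after seeding; fluorescence was recorded at intervals up to 40 h.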

[4] = qHTS RealTime-Glo MT Cell Viability Assay in HepG2 cells - 16 hour (AID 1224885); further: nearly all actives have a fitted effect of over 50% in size
Procedure, shortened: (§3)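 qHTS, HepG2, 600 cells/well, RealTime-Glo (NanoLuc + prosubstrate) added with cells; 5 h preincubation; DMSO compound addition; 37 C; luminescence at 0/8/16/24/32/40 h.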

[5] = qHTS RealTime-Glo MT Cell Viability Assay in HEK293 cells - 24 hour (AID 1224886); further: top concentration of the series differs between compounds; nearly all actives have a fitted effect of over 50% in size
Procedure, shortened: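 Assay medium contained NanoLuc luciferase plus cell-permeant prosubstrate, added with HEK293 cells at 600 cells/well. After 5 h at 37 C/5% CO2 compounds were added; plates stayed at 37 C for 40 h with serial luminescence reads.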

[6] = qHTS RealTime-Glo MT Cell Viability Assay in HEK293 cells - 8 hour (AID 1224887); further: top concentration of the series differs between compounds; nearly all actives have a fitted effect of over 50% in size
Procedure, shortened: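 Nonlytic bioluminescent viability monitoring. HEK293 at 600 cells/well with reagent; 5 h settle; compound transfer by pintool; plates held at 37 C and read at set time points.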

[7] = A CellTox Green Cytotoxicity Assay to monitor cytotoxicity in HEK293 cells - 16 hour (AID 1224888); further: nearly all actives have a fitted effect of over 35% in size
Procedure, shortened: as §2

[8] = qHTS RealTime-Glo MT Cell Viability Assay in HepG2 cells - 0 hour (AID 1224889); further: nearly all actives have a fitted effect of over 50% in size
Procedure, shortened: as §3

[9] = A CellTox Green Cytotoxicity Assay to monitor cytotoxicity in HepG2 cells - 8 hour (AID 1224890); further: nearly all actives have a fitted effect of over 45% in size
Procedure, shortened: as §1

[10] = qHTS assay to identify small molecule antagonists of the estrogen receptor alpha (ER-alpha) signaling pathway using the BG1 cell line in the presence of 0.1 nM 17-beta-estradiol - cell viability counter screen (AID 1259241); further: nearly all actives have a fitted effect of over 40% in size
Procedure, shortened: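 Viability in VM7Luc4E2 cells after 22 hr compound exposure under 0.1 nM 17beta-estradiol stimulation, by CellTiter-Fluor.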

[11] = qHTS assay to identify small molecule antagonists of the androgen receptor (AR) signaling pathway using the MDA cell line in the presence of 0.5 nM R1881 - cell viability counter screen (AID 1259242); further: nearly all actives have a fitted effect of over 45% in size
Procedure, shortened: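 Cytotoxicity toward MDA-kb2 cells is measured by CellTiter-Fluor live-cell protease fluorescence after 16 hr compound exposure at 37C in the presence of 0.5 nM R1881 stimulator.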

[12] = qHTS assay to identify small molecule phospholipidosis (PLD) inducers (AID 1259344; active means well fitted curve in the direction sought with a large enough effect; an effect the other way counts as inactive or inconclusive)
Procedure, shortened: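 Quantitative HTS in HepG2: compound plus LipidTOX Red dye for 24 h, paraformaldehyde fixation with Hoechst 33342, widefield high-content imaging; amiodarone as positive and DMSO as negative control.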

[13] = qHTS assay to identify small molecule HDAC inhibitors (AID 1259364); further: top concentration of the series differs between compounds; nearly all actives have a fitted effect of over 45% in size
Procedure, shortened: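 Homogeneous cell-based luminescent assay of endogenous class I/II HDAC activity; HCT-116 cells, 2 h compound exposure, 30 min HDAC-Glo development at RT.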

[14] = qHTS assay to identify small molecule HDAC inhibitors - cell viability counter screen (AID 1259365)
Procedure, shortened: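 Cytotoxicity was gauged in wild-type HCT-116 cells after a brief 2hr treatment with DMSO-dissolved compounds at 37C and 5% CO2, using CellTiter-Glo luminescence developed for 30min at room temperature.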

[15] = qHTS assay to identify small molecule agonists of the sonic hedgehog signaling (Shh) pathway - cell viability counter screen (AID 1259366); further: nearly all actives have a fitted effect of over 50% in size
Procedure, shortened: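 Stable Gli1-Luc NIH/3T3 clone, 2,000 cells/well. Compound exposure 24hr at 37C. Read-out: CellTiter-Fluor fluorescence.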

[16] = qHTS assay to identify small molecule antagonists of the sonic hedgehog signaling (Shh) pathway - cell viability counter screen (AID 1259367); further: nearly all actives have a fitted effect of over 55% in size
Procedure, shortened: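 Seed 3T3 Gli1-Luc cells at 2,000 per well; incubate 4 hr; add compound in DMSO, then conditioned medium; incubate at 37C with 5% CO2; add CellTiter-Fluor after 23 hr; read fluorescence 1 hr later.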

[17] = qHTS assay to identify small molecule agonists of the sonic hedgehog signaling (Shh) pathway (AID 1259368; calls by dose curve;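 further: NIH/3T3-derived 3T3Gli1-Luc cells carrying a stable Gli1-driven firefly luciferase reporter; series mostly up to about 92 µM; nearly all actives have a fitted effect of over 15% in size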)
Procedure, shortened: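 Steps: seed 3T3 Gli1-Luc cells, incubate 4 hr at 37 C, pin-transfer compounds in DMSO alongside a positive control, incubate 24 hr, add luciferase detection reagent, wait 30 min at room temperature, read luminescence.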

[18] = target: Estrogen receptor (Homo sapiens) (UniProt P03372); test: qHTS assay to identify small molecule antagonists of the estrogen receptor alpha (ER-alpha) signaling pathway using the BG1 cell line in the presence of 0.1 nM 17-beta-estradiol (AID 1259244); further: nearly all actives have a fitted effect of over 50% in size
Chain of Estrogen receptor (Homo sapiens) (P03372 whole entry, looked up): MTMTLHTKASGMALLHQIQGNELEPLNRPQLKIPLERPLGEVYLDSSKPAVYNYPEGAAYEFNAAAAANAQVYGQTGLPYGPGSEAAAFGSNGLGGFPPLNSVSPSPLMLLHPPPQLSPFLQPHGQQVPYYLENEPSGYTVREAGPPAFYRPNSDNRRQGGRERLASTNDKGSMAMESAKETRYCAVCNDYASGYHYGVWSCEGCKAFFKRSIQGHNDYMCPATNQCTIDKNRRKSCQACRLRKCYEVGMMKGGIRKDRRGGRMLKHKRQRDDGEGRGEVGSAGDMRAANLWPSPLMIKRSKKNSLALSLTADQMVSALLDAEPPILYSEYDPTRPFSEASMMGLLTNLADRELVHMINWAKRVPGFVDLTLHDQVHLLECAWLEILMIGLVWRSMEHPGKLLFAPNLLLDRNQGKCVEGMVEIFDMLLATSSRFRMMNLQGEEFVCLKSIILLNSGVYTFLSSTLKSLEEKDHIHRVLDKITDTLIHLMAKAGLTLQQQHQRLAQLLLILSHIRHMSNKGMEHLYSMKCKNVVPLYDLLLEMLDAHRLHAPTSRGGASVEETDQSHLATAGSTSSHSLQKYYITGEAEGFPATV
Procedure, shortened: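 After 5 days in hormone-depleted medium (charcoal-stripped serum, no phenol red), VM7Luc4E2 cells were seeded, incubated 24 h, then co-treated with compound and 0.1 nM (final) estradiol for 22 h before luminescence detection.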

[19] = A CellTox Green Cytotoxicity Assay to monitor cytotoxicity in HEK293 cells - 32 hour (AID 1224881); further: nearly all actives have a fitted effect of over 40% in size
Procedure, shortened: as §2
On the % scale 0 is the no-effect control and ±100 the full control effect.

CCCCO
inactive: Potency [1] | Potency [2] | Potency [3] | Potency [4] | Potency [5] | Potency [6] | Potency [7] | Potency [8] | Potency [9] | Potency [10] | Potency [11] | Potency [12] | Potency [13] | Potency [14] | Potency [15] | Potency [16] | outcome [17]

CCCCCCCCCCO[C@@H]1O[C@H](CO)[C@@H](O)[C@H](O)[C@H]1O
inactive: Potency [1] | Potency [2] | Potency [3] | Potency [4] | Potency [7] | Potency [8] | Potency [9] | Potency [10] | Potency [11] | Potency [18] | Potency [13] | Potency [14] | Potency [15] | Potency [16] | outcome [17]

O=C(NCC1CN(c2ccc(N3CCOCC3=O)cc2)C(=O)O1)c1ccc(Cl)s1 (stereo unspecified)
inactive: Potency [19] | Potency [3] | Potency [4] | Potency [5] | Potency [6] | Potency [7] | Potency [8] | Potency [10] | Potency [11] | Potency [14] | Potency [15] | Potency [16] | outcome [17]

O=C1CCC(=O)O1
inactive: Potency [1] | Potency [2] | Potency [3] | Potency [4] | Potency [6] | Potency [7] | Potency [8] | Potency [9] | Potency [10] | Potency [11] | Potency [18] | Potency [13] | Potency [14] | Potency [15] | Potency [16] | outcome [17]

O=S(=O)(Oc1ccc(Cl)cc1)c1ccccc1
inactive: Potency [1] | Potency [2] | Potency [3] | Potency [4] | Potency [7] | Potency [8] | Potency [9] | Potency [10] | Potency [11] | Potency [18] | Potency [14] | Potency [15] | Potency [16] | outcome [17]

NC(N)=NCCC[C@H](N)C(=O)O
inactive: cytotoxicity increase [19] -21.7% [at 6.97 µM] | cytotoxicity increase [3] -18% [at 6.97 µM] | activity change, negative = cytotoxic [4] 0.73% [at 6.97 µM] | activity change, negative = cytotoxicity [5] 4.77% [at 6.97 µM] | activity change, negative = cytotoxicity [6] 6.66% [at 6.97 µM] | activity change, negative = cytotoxicity [8] 0.79% [at 6.97 µM] | cytotoxicity increase [9] -1.13% [at 6.97 µM] | activity change, negative = cytotoxicity [10] 2.44% [at 8.39 µM] | viability change, negative = cytotoxic [11] 3.68% [at 8.39 µM] | activity change, negative = inhibition [18] 4.47% [at 8.39 µM] | PLD induction [12] -2.12% [at 7.66 µM] | activity change, negative = inhibition [13] 1.7% [at 8.39 µM] | activity change, negative = cytotoxicity [14] 4.6% [at 8.39 µM] | viability change, negative = cytotoxic [15] -3.86% [at 8.39 µM] | viability change, negative = cytotoxic [16] 1.21% [at 8.39 µM] | activity change [17] -0.124% [at 8.39 µM]
